Experimental findings from PubChem BioAssay (EPA / NIEHS) are described below.

The source made the active and inactive calls. How the source made its calls: active means hit-call score of the fitted dose curve at least 0.9, where 1 is the maximum; inactive means score below 0.9.

Test [1] can be described thus: ATG_E_Box_CIS: Attagene CIS-FACTORIAL HepG2 Assay for human Enhancer Box (E-box) (AID 2282936). The following applies: HepG2 E-box cis-reporter transcription, actives raise or lower the signal. The procedure, abridged: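 Measured 24 h post-dosing in HepG2 cells transfected with multiple cis-regulated reporter units, signal being reporter mRNA induction detected by fluorescent RT-PCR with capillary electrophoresis; gain or loss fitted against DMSO.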

The nature of test [2]: ATG_M_61_CIS: Attagene CIS-FACTORIAL HepG2 Assay for M61 Transcription Factor (Internal Marker) (AID 2282937). The following applies: HepG2 Attagene CIS-FACTORIAL M61 internal marker reporter; actives raise or lower the signal. The method, boiled down: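 Multiplexed reporter mRNA assay, HepG2 human hepatoma cells, 24 h treatment. Signal: FAM-labelled, HpaI-digested RT-PCR fragments by CE. Fit: bidirectional, baseline DMSO.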

A short description of test [3]: ATG_EGR_CIS: Attagene CIS-FACTORIAL HepG2 Assay for human Early Growth Response 1 (EGR1) (AID 2282938). The following applies: HepG2 Attagene CIS-FACTORIAL EGR reporter mRNA; actives raise or lower the signal. The procedure, abridged:
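Multiplexed cis-reporter system in human hepatoma HepG2 cells, transiently transfected. Cells are dosed for 24 h; reporter transcripts are amplified, fluorescently tagged and sized by capillary electrophoresis, with DMSO as negative control.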

Test [4] is described as follows: ATG_Ets_CIS: Attagene CIS-FACTORIAL HepG2 Assay for human Erythroblast Transformation Specific (ETS) (AID 2282941). The following applies: HepG2 ETS cis-reporter transcription, actives raise or lower the signal. The procedure, abridged:
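Endogenous transcription factor activity read as reporter mRNA via RT-PCR and capillary electrophoresis, with gain or loss fitted bidirectionally against DMSO. Human HepG2 liver cells, transiently transfected CIS reporter constructs, 24 h exposure.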

Test [5] concerns the target Hepatocyte nuclear factor 3-beta (Homo sapiens) (UniProt Q9Y261). The test is described as follows: ATG_FoxA2_CIS: Attagene CIS-FACTORIAL HepG2 Assay for human Forkhead box A2 (FOXA2) (AID 2282942). The following applies: HepG2 cis-reporter transcription factor activity, 24 h; actives raise or lower the signal. The procedure, abridged: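 Multiplexed cis-element reporter assay in transiently transfected HepG2. Twenty-four hours post-dosing, RNA was reverse-transcribed, amplified, FAM-labelled, HpaI-digested and separated by CE. Activity gain or loss relative to DMSO.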

A short description of test [6]: ATG_FoxO_CIS: Attagene CIS-FACTORIAL HepG2 Assay for human Forkhead box O (FoxO) (AID 2282943). The following applies: HepG2 Attagene cis-reporter, FoxO element, mRNA; actives raise or lower the signal. The method, boiled down:
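HepG2 cells transiently transfected with cis-promoter-driven multiple reporter transcription units; 24 h after chemical dosing, reporter mRNA quantified by RT-PCR, fluorescent primer extension, HpaI digestion and capillary electrophoresis. Bidirectional fitting versus DMSO baseline.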

A short description of test [7]: ATG_GLI_CIS: Attagene CIS-FACTORIAL HepG2 Assay for human Zinc Finger Protein GLI1 (AID 2282945). The following applies: HepG2, Attagene cis-factorial reporter mRNA, GLI element; actives raise or lower the signal. The procedure, abridged:
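HepG2 cells transiently transfected with cis-promoter multiplexed reporter units report endogenous transcription factor activity. After 24 h chemical exposure, reporter mRNA was quantified by RT-PCR, 6-FAM labelling, HpaI digestion and capillary electrophoresis, with bidirectional fitting against DMSO.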

A short description of test [8]: ATG_ISRE_CIS: Attagene CIS-FACTORIAL HepG2 Assay for human Interferon Regulatory Factor 1 (IRF1) binding to an Interferon-Stimulated Response Element (ISRE) (AID 2282948). The following applies: HepG2 ISRE cis-reporter (Attagene), mRNA transcription readout; actives raise or lower the signal. The method, boiled down: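 Endogenous transcription factor activity read as reporter transcript abundance via RT-PCR and capillary electrophoresis. HepG2 cells transiently transfected, 24 h chemical exposure. Gain or loss fitted against DMSO baseline.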

Test [9] is described as follows: ATG_M_32_CIS: Attagene CIS-FACTORIAL HepG2 Assay for M32 Transcription Factor (Internal Marker) (AID 2282949).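 Further: background control marker of the multiplexed CIS panel rather than a real target.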 The following applies: HepG2 Attagene cis-factorial M32 reporter, mRNA; actives raise or lower the signal. The procedure, abridged:
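Transient MRTU transfection of HepG2; 24 h compound treatment; TriZol RNA, oligo(dT) RT, reporter PCR, 6-FAM primer extension, HpaI cut, CE. Gain/loss of signal vs DMSO.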

For test [10], the target named is Hepatocyte nuclear factor 6 (Homo sapiens) (UniProt Q9UBC0). Nature of the test: ATG_HNF6_CIS: Attagene CIS-FACTORIAL HepG2 Assay for human Hepatocyte Nuclear Factor 6 (HNF6) (AID 2282952). The following applies: HepG2 Attagene cis-factorial HNF6 reporter transcription; actives raise or lower the signal. The method, boiled down: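 Readout: fluorescent reporter-transcript fragments resolved by capillary electrophoresis after RT-PCR, reflecting endogenous factor activity in transfected HepG2. Exposure 24 h. Gain or loss of signal fitted bidirectionally against DMSO.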

Test [11] concerns the target Heat shock factor protein 1 (Homo sapiens) (UniProt Q00613). The test is described as follows: ATG_HSE_CIS: Attagene CIS-FACTORIAL HepG2 Assay for human Heat Shock Transcription Factor 1 (HSE) (AID 2282953). The following applies: HepG2 HSE cis-reporter, Attagene RNA transcription; actives raise or lower the signal. The method, boiled down:
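Liver-derived HepG2 cells carry transiently introduced multiple reporter units governed by cis promoters. Reporter RNA measured 24 h post-dose through reverse transcription, PCR amplification, fluorescent labelling and capillary electrophoresis, normalised to DMSO.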

The nature of test [12]: ATG_MRE_CIS: Attagene CIS-FACTORIAL HepG2 Assay for human Metal Responsive Element (MRE) (AID 2282954). The following applies: HepG2 MRE cis-reporter transcription, Attagene multiplex; actives raise or lower the signal. The procedure, abridged:
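Readout: capillary electrophoresis of 6-FAM-labelled, HpaI-digested RT-PCR reporter products. System: HepG2 cells carrying transient multiplexed cis reporters, dosed 24 h. Analysis: bidirectional fit, DMSO baseline.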

Test [13] in a line: ATG_PBREM_CIS: Attagene CIS-FACTORIAL HepG2 Assay for human Phenobarbital-responsive Enhancer Module (PBREM) (AID 2282955). The following applies: HepG2 PBREM cis-reporter, Attagene multiplexed transcription; actives raise or lower the signal. The procedure, abridged:
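Multiplexed cis-reporter readout in human hepatoma HepG2 cells; PBREM-regulated transcript quantified after 24 h exposure by fluorescent RT-PCR fragment analysis. Signal changes up or down fitted relative to DMSO.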

Test [14] can be described thus: ATG_M_19_CIS: Attagene CIS-FACTORIAL HepG2 Assay for M19 Transcription Factor (Internal Marker) (AID 2282939). The following applies: HepG2 Attagene CIS-FACTORIAL M19 internal marker reporter; actives raise or lower the signal. The method, boiled down:
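Chemical-treated HepG2 (24 h) with MRTU constructs; reporter transcripts detected by fluorescent RT-PCR fragment analysis on capillary electrophoresis. Internal background marker, DMSO as baseline.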

Test [15] in a line: ATG_GRE_CIS: Attagene CIS-FACTORIAL HepG2 Assay for human Glucocorticoid Response Elements (GRE) (AID 2282947). The following applies: HepG2 GRE cis-reporter, Attagene multiplex mRNA; actives raise or lower the signal. The procedure, abridged:
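HepG2, transient cis-reporter transfection, 24 h. Reporter mRNA: RT-PCR then CE, fluorescence. Fit both directions vs DMSO.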

Test [16] can be described thus: ATG_M_06_CIS: Attagene CIS-FACTORIAL HepG2 Assay for M06 Transcription Factor (Internal Marker) (AID 2282950). The following applies: HepG2 Attagene CIS-FACTORIAL M06 internal marker reporter; actives raise or lower the signal. The procedure, abridged: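 Cells (HepG2, transiently carrying cis-driven reporter units) receive chemical for 24 h before RNA isolation. Reporter cDNA is PCR-amplified, FAM-labelled by primer extension, HpaI-digested and sized on a capillary analyser.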

Test [17] deals with Hypoxia-inducible factor 1-alpha (Homo sapiens) (UniProt Q16665). The test is described as follows: ATG_HIF1a_CIS: Attagene CIS-FACTORIAL HepG2 Assay for human Hypoxia Inducible Factor 1 (HIF1A) (AID 2282951). The following applies: HepG2 Attagene cis-factorial HIF1a reporter transcription; actives raise or lower the signal. The procedure, abridged: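 Cis-element reporter constructs were transiently transfected into HepG2 cells, which were treated for 24 h; reporter RNA was reverse-transcribed, amplified, labelled and resolved by capillary electrophoresis.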

Test [18] can be described thus: ATG_ERE_CIS: Attagene CIS-FACTORIAL HepG2 Assay for Estrogen Response Element (ERE) (AID 2282940). The following applies: HepG2 ERE cis-reporter, Attagene RNA transcript; actives raise or lower the signal. The method, boiled down:
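Human liver cells (HepG2) bearing transiently transfected, promoter-regulated reporter units were exposed 24 h. Reporter mRNA induction was detected by capillary electrophoresis of labelled RT-PCR products and fitted bidirectionally to DMSO.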

Test [19] can be described thus: ATG_GATA_CIS: Attagene CIS-FACTORIAL HepG2 Assay for human GATA Binding Protein (AID 2282944). The following applies: HepG2 GATA cis-element reporter, Attagene multiplex mRNA; actives raise or lower the signal. The procedure, abridged: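 Transfected cis-reporter HepG2 cells were treated with chemicals for 24 hours. Total RNA was then converted to cDNA, amplified with reporter-specific primers and analysed by fluorescent capillary electrophoresis, using DMSO-treated wells as baseline.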

Test [20] has as its target Bile acid receptor (Homo sapiens) (UniProt Q96RI1). Nature of the test: ATG_IR1_CIS: Attagene CIS-FACTORIAL HepG2 Assay for human Nuclear Receptor Subfamily 1 Group H Member 4 (NR1H4), IR1 submotif (AID 2282946). The following applies: IR1 reporter transcription, actives raise or lower the signal. The procedure, abridged:
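Readout: reporter transcript levels by RT-PCR with fluorescent capillary electrophoresis, from HepG2 cells transiently transfected with multiplexed cis-regulated reporters and dosed 24 h. Gain- or loss-of-signal fitted versus DMSO negative control.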

Sequence of Hepatocyte nuclear factor 6 (Homo sapiens) (Q9UBC0 whole entry, looked up, the tested form may be a part): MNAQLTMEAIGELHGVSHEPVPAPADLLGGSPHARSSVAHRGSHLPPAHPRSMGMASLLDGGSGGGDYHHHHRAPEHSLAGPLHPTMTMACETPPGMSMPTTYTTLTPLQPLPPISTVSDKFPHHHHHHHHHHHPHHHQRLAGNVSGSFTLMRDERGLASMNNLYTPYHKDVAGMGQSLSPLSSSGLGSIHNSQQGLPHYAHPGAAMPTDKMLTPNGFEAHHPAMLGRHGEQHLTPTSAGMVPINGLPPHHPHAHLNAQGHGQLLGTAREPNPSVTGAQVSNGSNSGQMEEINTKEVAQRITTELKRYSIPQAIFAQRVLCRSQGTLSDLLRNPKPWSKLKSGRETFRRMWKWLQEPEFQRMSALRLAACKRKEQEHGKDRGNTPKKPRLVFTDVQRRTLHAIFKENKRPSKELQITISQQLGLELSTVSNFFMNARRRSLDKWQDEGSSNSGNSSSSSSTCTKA
Sequence of Hepatocyte nuclear factor 3-beta (Homo sapiens) (Q9Y261 whole entry, looked up): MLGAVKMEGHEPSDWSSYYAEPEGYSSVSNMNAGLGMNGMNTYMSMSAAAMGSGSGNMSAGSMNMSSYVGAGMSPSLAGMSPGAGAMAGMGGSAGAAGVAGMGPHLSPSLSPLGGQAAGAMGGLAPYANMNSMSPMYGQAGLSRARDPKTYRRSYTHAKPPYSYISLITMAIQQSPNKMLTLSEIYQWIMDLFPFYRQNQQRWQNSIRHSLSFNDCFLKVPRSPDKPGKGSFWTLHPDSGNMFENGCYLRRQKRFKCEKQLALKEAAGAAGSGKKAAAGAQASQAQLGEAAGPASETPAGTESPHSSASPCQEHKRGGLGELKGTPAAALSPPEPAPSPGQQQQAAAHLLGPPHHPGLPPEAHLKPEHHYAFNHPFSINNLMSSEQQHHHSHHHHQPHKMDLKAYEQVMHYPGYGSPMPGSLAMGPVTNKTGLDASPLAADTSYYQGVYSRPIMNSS
Sequence of Heat shock factor protein 1 (Homo sapiens) (Q00613 whole entry, looked up): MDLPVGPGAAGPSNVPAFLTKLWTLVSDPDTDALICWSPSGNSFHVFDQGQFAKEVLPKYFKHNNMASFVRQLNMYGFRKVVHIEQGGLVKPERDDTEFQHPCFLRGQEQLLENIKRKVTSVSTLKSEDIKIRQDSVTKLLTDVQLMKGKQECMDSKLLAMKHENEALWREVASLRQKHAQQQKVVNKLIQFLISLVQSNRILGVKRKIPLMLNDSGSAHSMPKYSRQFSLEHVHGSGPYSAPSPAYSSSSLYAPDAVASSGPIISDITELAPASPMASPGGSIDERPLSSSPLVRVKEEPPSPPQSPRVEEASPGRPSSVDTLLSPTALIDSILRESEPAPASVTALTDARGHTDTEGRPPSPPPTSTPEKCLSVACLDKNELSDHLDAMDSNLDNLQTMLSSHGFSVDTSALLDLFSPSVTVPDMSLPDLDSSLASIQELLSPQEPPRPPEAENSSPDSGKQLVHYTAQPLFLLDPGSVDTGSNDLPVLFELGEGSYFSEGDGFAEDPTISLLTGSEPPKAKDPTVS
Sequence of Hypoxia-inducible factor 1-alpha (Homo sapiens) (Q16665 whole entry, looked up): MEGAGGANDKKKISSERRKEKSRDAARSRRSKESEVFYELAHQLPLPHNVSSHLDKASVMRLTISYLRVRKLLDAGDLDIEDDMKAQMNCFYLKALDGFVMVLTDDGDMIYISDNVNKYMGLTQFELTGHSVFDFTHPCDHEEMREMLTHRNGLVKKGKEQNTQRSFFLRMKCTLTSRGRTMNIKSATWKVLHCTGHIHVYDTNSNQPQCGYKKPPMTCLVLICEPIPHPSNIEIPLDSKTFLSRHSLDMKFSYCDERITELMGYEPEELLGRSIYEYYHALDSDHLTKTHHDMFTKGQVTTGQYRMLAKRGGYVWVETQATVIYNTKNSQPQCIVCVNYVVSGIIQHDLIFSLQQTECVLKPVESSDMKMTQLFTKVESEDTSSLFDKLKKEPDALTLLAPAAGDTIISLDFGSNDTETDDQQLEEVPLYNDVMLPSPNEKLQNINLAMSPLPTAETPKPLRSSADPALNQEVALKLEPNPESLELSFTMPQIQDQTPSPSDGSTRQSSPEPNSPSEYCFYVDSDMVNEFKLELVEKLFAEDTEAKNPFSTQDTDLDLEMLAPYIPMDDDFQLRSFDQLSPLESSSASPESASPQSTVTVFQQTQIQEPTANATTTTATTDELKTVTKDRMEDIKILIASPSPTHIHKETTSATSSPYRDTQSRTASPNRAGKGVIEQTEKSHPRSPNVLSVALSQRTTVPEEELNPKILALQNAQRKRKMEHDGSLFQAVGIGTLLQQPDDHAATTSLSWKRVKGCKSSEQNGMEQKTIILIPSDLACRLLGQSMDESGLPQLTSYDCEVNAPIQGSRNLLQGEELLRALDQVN
Sequence of Bile acid receptor (Homo sapiens) (Q96RI1 whole entry, looked up): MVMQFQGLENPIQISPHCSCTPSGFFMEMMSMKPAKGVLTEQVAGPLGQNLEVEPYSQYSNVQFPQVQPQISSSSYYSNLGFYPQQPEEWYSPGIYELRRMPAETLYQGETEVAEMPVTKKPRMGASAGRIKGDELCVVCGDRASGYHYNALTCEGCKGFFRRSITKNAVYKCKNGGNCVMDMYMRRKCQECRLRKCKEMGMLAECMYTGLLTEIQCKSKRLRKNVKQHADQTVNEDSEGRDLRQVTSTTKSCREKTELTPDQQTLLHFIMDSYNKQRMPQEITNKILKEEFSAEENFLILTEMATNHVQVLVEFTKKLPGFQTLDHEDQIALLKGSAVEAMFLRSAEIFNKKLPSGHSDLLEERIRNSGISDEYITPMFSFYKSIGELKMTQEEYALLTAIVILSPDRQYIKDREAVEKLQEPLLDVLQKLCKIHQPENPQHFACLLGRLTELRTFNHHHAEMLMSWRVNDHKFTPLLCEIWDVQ

What is called AC50 is the concentration giving half of the maximal activity seen. Consider `CC(CN1c2ccccc2Sc2ccccc21)N(C)C` (configuration not stated), for which the half-maximal activity concentration (AC50) in test [1] was 55.5 µM (active); in [3], 25.2 µM (active); in [12], 40.7 µM (active). Besides, the molecule was called inactive in [2], in test [4], in test [5], in [6], in test [7] and in [8]. The molecule was called inactive in test [9], in [10], in test [11] and in test [13].
For the molecule `CC(C=O)Cc1ccc(C(C)C)cc1` (configuration not stated), the outcome in [1], in test [2], in [3], in test [14], in [5] and in [6] was inactive. For the same molecule, the molecule was classed as inactive in test [7], in [15], in [8], in [9], in test [16] and in test [17]. The molecule was classed as inactive in [10], in [11] and in test [12].
For the molecule `c1cc(C(c2ccc(OCC3CO3)cc2)c2ccc(OCC3CO3)cc2)ccc1OCC1CO1` (configuration not stated), the AC50 was 100 µM (active) in test [1]; 8.73 µM (active) in test [3]; 185 µM (active) in test [5]; 167 µM (active) in test [6]; 180 µM (active) in test [19]; 14.7 µM (active) in test [8]. The values for the half-maximal activity concentration (AC50) in [10], in test [11] and in [12] were 25.3 µM (active), 12.5 µM (active) and 13.4 µM (active), respectively. Besides, the call in test [2], in test [18], in test [4], in [7], in test [20] and in test [9] was inactive. The outcome in [16] was inactive.
Take `NC(=O)NC1NC(=O)NC1=O` (configuration not stated): the outcome in test [1], in test [2], in test [3], in test [4], in [5] and in [6] was inactive. The call in test [19], in test [7], in test [15], in test [8], in test [9] and in test [16] was inactive. Further, the molecule was classed as inactive in test [10], in test [11], in [12] and in test [13].
With `CC1(C)OC[C@@H]2O[C@@]3(C(=O)O)OC(C)(C)O[C@H]3[C@@H]2O1`, the result in test [1], in test [2], in test [3], in [14], in [5] and in test [6] was inactive. The result in test [19], in test [8], in test [9], in [16], in test [17] and in test [10] was inactive. Moreover, the molecule was called inactive in [12] and in test [13].
Consider `NCCNCCN`, for which the result in [1], in [2], in test [3], in test [14], in [5] and in test [6] was inactive. Also, the call in test [19], in test [7], in test [8], in test [16], in test [17] and in test [10] was inactive. Moreover, the molecule was classed as inactive in test [11], in test [12] and in [13].
With `CC(C)(C)C(=O)c1ccccc1`, the outcome in test [1], in test [2], in test [3], in [18], in test [5] and in test [6] was inactive. Moreover, the molecule was classed as inactive in test [19], in [7], in test [20], in test [15], in [8] and in [9]. Also, the molecule was classed as inactive in test [16], in test [17], in test [10], in [11], in [12] and in test [13].
